Compounds with a hit are over-represented: about 10% of the library has one in this group of screens.
FLuc inh-1 – Photinus pyralis luciferase inhibition | purified P. pyralis luciferase, luminescence, biochemical | P08659 | AID 1347043 | actives 2.5% (n = 76,000) | Potency, µM (highest dose often 115 µM), hits mostly inhibitors; note: % is set by controls: 0 for no effect and ±100 for the full control effect; nearly all actives have a fitted effect of over 65% in size
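Cell-free enzyme assay, 10nM P. pyralis luciferase, luciferin and ATP each at 10uM. Inhibition profiled over a 6-point titration, read as luminescence.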
3T3 cytotox – NIH 3T3 cell cytotoxicity; NIH 3T3 viability, CellTiter-Glo ATP luminescence, 48-72 h; Potency, µM (doses to about 96.7 µM), for inactives: at the top dose activity change, negative = cytotoxicity, most hits filed as inhibitors; actives 4.3% (n = 94,000); AID 1345082; note: % is set by controls: 0 for no effect and ±100 for the full control effect; nearly all actives have a fitted effect of over 55% in size
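Cytotoxicity is measured as loss of cellular ATP: NIH 3T3 cells (400/well) are exposed to compound for 48 or 72 hr at 37 °C, then CellTiter-Glo luminescence is imaged after 10 min at room temperature.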
HEK cytotox – HEK 293 cell cytotoxicity | HEK 293 viability, ATP luminescence (CellTiter-Glo), 48-72 h | Potency, µM (doses to about 115 µM), for the others: at the highest dose activity change, negative = cytotoxicity, most hits filed as inhibitors | actives 6.6% (n = 94,000) | AID 1345083; note: % is set by controls: 0 for no effect and ±100 for the full control effect; nearly all actives have a fitted effect of over 60% in size
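qHTS cytotoxicity; HEK 293, 250 cells/well; compound pinned; 48 or 72 hr, 37 degree Celsius, 5% CO2, 95% humidity; CellTiter-Glo, 10 min RT; luminescence (ATP).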
NPR1 antag – human Npr1 receptor antagonism. Potency, µM (doses to about 46.3 µM), for the others: at the top dose activity change, negative = inhibition, actives largely listed as inhibitors. actives 1.6% (n = 76,000). HEK293 hNpr1 GloSensor cGMP, ANP-stimulated luminescence. AID 1347048; calls by dose curve; note: % is set by controls: 0 for no effect and ±100 for the full control effect; nearly all actives have a fitted effect of over 60% in size
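HEK293 cells stably expressing human Npr1 and cGMP GloSensor pGS-40F, loaded 2 h with 2% GloSensor reagent, given compound 30 min at room temperature. Luminescence read before and 20 min after 0.1 nM hNppA.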
GPT2 inhibitor – GPT2 alanine aminotransferase inhibition. actives 0.25% (n = 100,000). Recombinant GPT2, coupled pyruvate oxidase/HRP Amplex Red fluorescence. Potency, µM (series often up to 57.7 µM), inactives show at the top dose activity change, negative = inhibition, hits mostly inhibitors. Q8TD30. AID 1671188; note: % is set by controls: 0 for no effect and ±100 for the full control effect; nearly all actives have a fitted effect of over 60% in size
Target sequence (Q8TD30 whole entry, looked up): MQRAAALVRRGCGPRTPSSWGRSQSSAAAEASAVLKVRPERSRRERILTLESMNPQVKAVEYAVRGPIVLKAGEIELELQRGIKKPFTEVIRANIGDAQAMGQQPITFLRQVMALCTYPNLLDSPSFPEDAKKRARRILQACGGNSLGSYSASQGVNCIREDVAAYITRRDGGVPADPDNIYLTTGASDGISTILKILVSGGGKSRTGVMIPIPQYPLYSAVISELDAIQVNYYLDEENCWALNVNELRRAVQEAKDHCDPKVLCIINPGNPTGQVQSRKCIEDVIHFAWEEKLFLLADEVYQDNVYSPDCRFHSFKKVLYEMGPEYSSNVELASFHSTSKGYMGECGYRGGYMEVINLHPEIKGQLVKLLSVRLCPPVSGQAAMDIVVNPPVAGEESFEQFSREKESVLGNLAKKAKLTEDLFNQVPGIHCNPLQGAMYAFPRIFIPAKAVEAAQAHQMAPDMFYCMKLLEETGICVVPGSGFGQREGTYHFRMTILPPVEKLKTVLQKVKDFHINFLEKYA
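GPT2 10ng/uL, a-KG 250uM, L-Ala 2mM, HEPES pH7.5 + 0.0001% Tween; 30 min RT. Then Amplex mix (PO/HRP/ThPP), 30 min RT dark, fluorescence. AOA 50uM used as positive control.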
FLuc SDR no ATP – firefly luciferase binding stabilization, ATP absent | shares compounds with FLuc inh-1 | Purified FLuc-C-HiBiT, Nano-Glo HiBiT luminescence, no ATP | Potency, µM (series often up to 32.7 µM), inactives show at the top dose activation (signal gain), usual class: activators | actives 7.8% (n = 1,300) | AID 1963318; note: nearly all actives have a fitted effect of over 55% in size
FLuc SDR ATP – stabilizes firefly luciferase with ATP present; shares compounds with FLuc inh-1; purified FLuc-C-HiBiT + ATP, HiBiT complementation luminescence; Potency, µM (doses to about 32.7 µM), without a hit: at the highest dose activation (gain of signal), usual class: activators; actives 8.7% (n = 1,300);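 note: signal reports ligand binding via conformational change of the enzyme rather than luciferase catalysis; % of control where 0% means no effect; nearly all actives have a fitted effect of over 55% in size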
FLuc inh-2 – inhibitors of firefly luciferase enzymatic activity. shares compounds with FLuc inh-1. purified FLuc-C-HiBiT enzyme, luciferin luminescence. Potency, µM (highest dose often 32.7 µM), for inactives: at the highest dose activity change, negative = inhibition, most hits filed as inhibitors. actives 42% (n = 1,300). AID 1963320; note: % is set by controls: 0 for no effect and ±100 for the full control effect; nearly all actives have a fitted effect of over 70% in size
An asterisk follows results filed as active; i = inactive; ? = inconclusive; / = not tested or not shown; [ ] = remark or other dose. Unless noted, calls come from the whole dose curve; as a rule, active = well fitted curve in the direction sought with a large enough effect; inconclusive = small, poorly fitted or top-dose-only effect, or another doubt; inactive = no such curve, though single readings can be large; an effect the other way counts as inactive or inconclusive. Potency is the fitted concentration of half-maximal effect.

SMILES	FLuc inh-1	3T3 cytotox	HEK cytotox	NPR1 antag	GPT2 inhibitor	FLuc SDR no ATP	FLuc SDR ATP	FLuc inh-2
CC1CCN(C(=O)c2ccccc2OCC2CCCN(C(=O)C3CCOCC3)C2)CC1 (centres undefined)	/	?	-12.5%	/	i	/	/	/
CC1CCN(C(=O)c2cc3c(s2)CCC(C(=O)O)C3)CC1 (centres undefined)	12.6µM*	-29.7%	-9.0%	0.2%	-7.4%	10.1%	18.6%	?
Cc1c(-c2ccccc2F)[nH]c2ccc(CNC(=O)CC3CCC(=O)N3)cc12 (centres undefined)	10µM*	-28.2%	35.5µM*	0.6%	1.7%	?	13.0%	9.89µM*
CNC(=O)c1cc(C)nc2onc(C3CCN(C(=O)c4ccccc4C)CC3)c12	/	-26.5%	-26.8%	/	/	/	/	/
O=C(Nc1ccccc1)c1nc2c(o1)CCN(Cc1ccc(F)cc1)CC2	8.91µM*	?	?	17.8µM*	0.3%[88.5 µM]	19.6%[49.3 µM]	16.6%[49.3 µM]	?
COc1ccc(-c2cc(C(=O)NCc3ccnc(N)c3)c3c(c2)ncn3C)cc1	i	?	?	-7.6%[70.6 µM]	-6.1%[88.5 µM]	/	/	/
O=C(Nc1ccc(F)c(F)c1)C1CCN(C(=O)c2ncn3c2COC(c2ccccc2)C3)CC1 (centres undefined)	1µM*	-2.3%	-2.6%	?	2.4%	11.7%	0.556µM*	0.989µM*
COC[C@H]1C[C@H]2C[C@@H](OC)[C@H](N(C)Cc3cccc(F)c3)[C@]2(O)CO1	/	-5.5%[46.1 µM]	?	/	0.5%[27.3 µM]	/	/	/
O=C(COc1ccccc1[N+](=O)[O-])Nc1ccc(-c2nc3ccccc3s2)cc1	/	/	/	/	/	15.2%	9.8%	-6.4%
Cc1ccc(Cn2c(C3CCN(C(=O)c4c(F)cccc4F)CC3)n[nH]c2=O)cc1	i	-12.5%	-7.2%	-2.6%	i	/	/	/
O=C(C1CCC1)N1c2ccccc2CC1c1noc(C2CCOCC2)n1 (centres undefined)	1.78µM*	-15.2%	?	?	0.9%	21.1%	18.5%	?
Cc1ccc(-c2cc3c(=O)n(CCNC(=O)c4ccc(F)cc4)ccn3n2)c(C)c1	?	-26.3%	?	?	i	/	/	/
COc1ccc(-c2noc([C@@H]3C[C@@H](O)CN3Cc3cc4ccccc4o3)n2)cc1	5.01µM*	-9.5%[174 µM]	-10.8%[172 µM]	?	-2.5%[88.5 µM]	18.4%[49.3 µM]	?	16.1µM*
COc1ccc(C(=O)Nc2cccc(-c3nc4ccccc4s3)c2)cc1	/	/	/	/	/	13.6%	9.2%	-15.1%
CC(C)C(=O)Nc1cc(-c2ccncc2)nn1C	/	-1.1%[138 µM]	-4.2%[172 µM]	/	-3.1%[88.5 µM]	/	/	/
O=C(Nc1ccc(Cl)cc1)NC1CCCN(Cc2ccc(-c3cncnc3)cc2)C1 (centres undefined)	/	?	?	/	0.7%	/	/	/
CN(Cc1ccccc1)C(=O)c1ccnc(-c2nnc3ccc(N(C)c4ccccc4)nn23)c1	i	-68.2%	?	-15.3%	0.3%	/	/	/
COc1ccccc1-c1cc(C(=O)NCC2CC2)c2cnn(C)c2n1	/	-27.8%	-8.3%	/	/	/	/	/
O=C(NC[C@H](O)CN1CCc2ccccc2C1)c1ccnc(NC2CCC2)c1	/	/	/	/	i	/	/	/
COCCC1(NC(=O)Cc2cccc(OC)c2)CCN(S(C)(=O)=O)CC1	/	-10.4%	0.1%	/	2.9%	/	/	/
O=C(CCCc1ccccc1)N1CCCC(Cc2nc(C3CCOCC3)no2)C1 (centres undefined)	i	?	?	-0.3%	-0.2%	/	/	/
COc1cccc(CC(=O)NCCn2ccn3nc(-c4ccc(C)cc4C)cc3c2=O)c1	11.2µM*	?	?	-2.4%	-11.5%	?	17.7%	?

Compound activity: PubChem BioAssay, National Center for Advancing Translational Sciences (NCATS)
